DAGLB inhibitor – blocks human DAGLB lipase activity. Q8NCG7. HEK293T DAGLB membrane lysate, EnzChek fluorogenic substrate. inhibition, % at 5.17 µM. 0.059% of 340,000 active; in the data active = inhibition above about 34%
ABHD5 PLIN5 PPI – inhibitors of human ABHD5-perilipin-5 interaction. Split G. princeps luciferase complementation, luminescence, 4 h. inhibition, % at 4 µM. 0.78% of 360,000 active;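 active = inhibition above the mean inhibition across every tested compound plus 3 SD, cut at about 22% in these data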
Rtt109 HAT inh – C. albicans Rtt109 histone acetyltransferase inhibition; Q5AAJ8; purified Rtt109/Vps75, ThioGlo CoA-SH fluorescence, 4 h; inhibition, % at 34.9 µM; 0.16% of 330,000 active; AID 540336;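 active = inhibition of at least 50% in every replicate; inconclusive = best replicate reaches 50% inhibition but some replicates fall short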
Myeloid diff 2 – myeloid differentiation induction; ER-HoxA9 myeloid progenitors, lysozyme-GFP differentiation, flow cytometry; AID 624256; 1% of 360,000 active; calls only at 10 µM;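 active = normalized GFP-positive differentiation at or above the plate's own cutoff, the solvent-only control mean plus 3 SD; inconclusive = no clear call, values can overlap the other calls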;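 also: cells exposed to compound for four days before flow analysis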
H9c2 protect – modulators protecting cardiomyocytes from myocardial damage. AID 588492. protection from H2O2 cell death, % at 20 µM. H9c2 cardiomyocytes, H2O2 injury protection, ATPLite, 2 h. 0.63% of 360,000 active;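 active = compounds giving at least 50% protection of heart cells from peroxide-induced death in the single-dose screen, raw or plate-pattern-corrected value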
HGIII-sPLA2 inh – Blocks human group III sPLA2 activity; 0.56% of 370,000 active; QFRET BODIPY PC-A2 liposome hydrolysis, fluorescence; Q9NZ20; inhibition, % at 12.2 µM;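 active = inhibition above mean plus 3 SD of compounds lying within the high and low control bounds, cut at about 19% in these data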
Target sequence (Q9NZ20 whole entry, looked up): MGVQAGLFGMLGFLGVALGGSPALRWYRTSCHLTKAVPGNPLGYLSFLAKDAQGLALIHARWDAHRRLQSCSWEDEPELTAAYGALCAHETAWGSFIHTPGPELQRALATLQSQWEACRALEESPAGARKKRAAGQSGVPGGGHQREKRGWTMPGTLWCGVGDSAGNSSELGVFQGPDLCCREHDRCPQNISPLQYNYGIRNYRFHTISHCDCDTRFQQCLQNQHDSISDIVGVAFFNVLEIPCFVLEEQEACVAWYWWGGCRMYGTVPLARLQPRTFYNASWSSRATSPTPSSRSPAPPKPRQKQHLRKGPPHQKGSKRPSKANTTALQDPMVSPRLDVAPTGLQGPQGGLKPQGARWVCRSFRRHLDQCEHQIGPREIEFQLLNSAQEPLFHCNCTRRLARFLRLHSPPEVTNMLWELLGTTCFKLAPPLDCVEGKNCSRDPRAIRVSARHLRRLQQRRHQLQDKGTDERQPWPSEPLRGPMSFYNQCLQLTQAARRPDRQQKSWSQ
Numbers stand for hits. Shown are actives, neighbours in structure and some others; about 2.9% of the full set was active somewhere.

Results for O=C(Nc1ccc(N2CCCC2)cc1)c1cc(Cl)ccc1Cl ?
DAGLB inhibitor: inactive; ABHD5 PLIN5 PPI: inactive; Rtt109 HAT inh: inactive; Myeloid diff 2: active; H9c2 protect: inactive; HGIII-sPLA2 inh: inactive

What do the screens show for `c1ccc(Cc2cc[n+](Cc3ccccn3)cc2)cc1`?
DAGLB inhibitor: inactive; ABHD5 PLIN5 PPI: inactive; Rtt109 HAT inh: inactive; Myeloid diff 2: active; H9c2 protect: inactive; HGIII-sPLA2 inh: inactive

Results for O=C(c1cccnc1)N1CCN(C(=O)c2ccco2)CC1 ?
DAGLB inhibitor: inactive; ABHD5 PLIN5 PPI: inactive; Rtt109 HAT inh: inactive; Myeloid diff 2: inactive; H9c2 protect: inactive; HGIII-sPLA2 inh: inactive

Results for Cc1ccccc1C(=O)NNC(=S)Nc1cccc(C(F)(F)F)c1 ?
DAGLB inhibitor: inactive; ABHD5 PLIN5 PPI: inactive; Rtt109 HAT inh: inactive; Myeloid diff 2: inactive; H9c2 protect: inactive; HGIII-sPLA2 inh: 24.3

How did COc1cccc(NC(=S)/C(=C(\[O-])c2ccc(C)c([N+](=O)[O-])c2)[n+]2ccccc2)c1 do in these assays?
DAGLB inhibitor: inactive; ABHD5 PLIN5 PPI: inactive; Rtt109 HAT inh: inactive; Myeloid diff 2: active; H9c2 protect: inactive; HGIII-sPLA2 inh: inactive

How did NNC(=O)c1cccc(COc2ccc(Br)cc2)c1 do in these assays?
DAGLB inhibitor: inactive; ABHD5 PLIN5 PPI: inactive; Rtt109 HAT inh: inactive; Myeloid diff 2: active; H9c2 protect: inactive; HGIII-sPLA2 inh: inactive

How did O=C(CNC(=O)c1nc[nH]c1C(=O)NCc1ccccc1)OCc1ccccc1 do in these assays?
DAGLB inhibitor: inactive; ABHD5 PLIN5 PPI: inactive; Rtt109 HAT inh: inactive; Myeloid diff 2: inactive; H9c2 protect: 103; HGIII-sPLA2 inh: inactive

What do the screens show for `Cc1ccc(Cl)cc1N1CCN(S(=O)(=O)c2c(C(=O)N3CCOCC3)c(C)n(C)c2C)CC1`?
DAGLB inhibitor: inactive; ABHD5 PLIN5 PPI: inactive; Rtt109 HAT inh: inactive; Myeloid diff 2: active; H9c2 protect: inactive; HGIII-sPLA2 inh: inactive

What do the screens show for `CC(=O)NC1=NN(C(C)=O)C(C)(CS(=O)(=O)c2ccc3ccccc3c2)S1` (centres undefined)?
DAGLB inhibitor: inactive; ABHD5 PLIN5 PPI: inactive; Rtt109 HAT inh: inactive; Myeloid diff 2: inactive; H9c2 protect: inactive; HGIII-sPLA2 inh: inactive

What do the screens show for `NNC(=O)c1cccc(COc2cccc(Br)c2)c1`?
DAGLB inhibitor: inactive; ABHD5 PLIN5 PPI: inactive; Rtt109 HAT inh: inactive; Myeloid diff 2: inactive; H9c2 protect: inactive; HGIII-sPLA2 inh: inactive

What do the screens show for `Cc1ccc2cc(CN(CCCN(C)C)C(=S)NCc3ccccc3)c(=O)[nH]c2c1C`?
DAGLB inhibitor: inactive; ABHD5 PLIN5 PPI: 23; Rtt109 HAT inh: inactive; Myeloid diff 2: inactive; H9c2 protect: inactive; HGIII-sPLA2 inh: inactive

Results for O=C(C[C@H]1C/C=C\CC[C@H](Cc2ccc(F)cc2)C(=O)O[C@H](c2ccccc2)CNC1=O)N[C@H](CO)Cc1ccccc1 ?
DAGLB inhibitor: inactive; ABHD5 PLIN5 PPI: inactive; Rtt109 HAT inh: inactive; Myeloid diff 2: inactive; H9c2 protect: 90; HGIII-sPLA2 inh: inactive

How did O=C(CCc1nc2ccccc2c(=O)[nH]1)N1CCN(c2ccccc2Cl)CC1 do in these assays?
DAGLB inhibitor: inactive; ABHD5 PLIN5 PPI: inactive; Rtt109 HAT inh: inactive; Myeloid diff 2: inactive; H9c2 protect: 64; HGIII-sPLA2 inh: inactive

How did CN(C)CCN(Cc1ccccc1)C(=O)[C@H](Cc1ccccc1)N1C(=O)c2ccccc2C1=O do in these assays?
DAGLB inhibitor: inactive; ABHD5 PLIN5 PPI: inactive; Rtt109 HAT inh: inactive; Myeloid diff 2: inactive; H9c2 protect: inactive; HGIII-sPLA2 inh: inactive

How did COc1ccc(NCc2nnc(SCC(=O)Nc3ccc(OC)cc3OC)o2)cc1 do in these assays?
DAGLB inhibitor: inactive; ABHD5 PLIN5 PPI: inactive; Rtt109 HAT inh: inactive; Myeloid diff 2: inactive; H9c2 protect: inactive; HGIII-sPLA2 inh: inactive

What do the screens show for `C=CCN(Cc1ccc(OC)cc1OC)C(C#Cc1ccccc1)c1ccccc1` (centres undefined)?
HGIII-sPLA2 inh: inactive

What do the screens show for `O=C(Nc1ccc(Br)cc1)c1cccc2c1C(=O)N(C1CCCCC1)C2`?
DAGLB inhibitor: inactive; ABHD5 PLIN5 PPI: inactive; Rtt109 HAT inh: inactive; Myeloid diff 2: inactive; H9c2 protect: inactive; HGIII-sPLA2 inh: inactive

Results for CCOc1ccccc1NC(=S)NC1CC2CCC1C2 (centres undefined) ?
DAGLB inhibitor: inactive; ABHD5 PLIN5 PPI: inactive; Rtt109 HAT inh: inactive; Myeloid diff 2: inactive; H9c2 protect: inactive

Results for Cc1ccc2cc(CN(CCCN(C)C)C(=O)NCc3ccccc3)c(=O)[nH]c2c1C ?
DAGLB inhibitor: inactive; ABHD5 PLIN5 PPI: inactive; Rtt109 HAT inh: inconclusive; Myeloid diff 2: inactive; H9c2 protect: inactive; HGIII-sPLA2 inh: inactive

Results for Cc1ccc(S(=O)(=O)N(C)C)cc1NC(=O)COC(=O)CCC1CCCC1 ?
DAGLB inhibitor: inactive; ABHD5 PLIN5 PPI: inactive; Rtt109 HAT inh: inactive; Myeloid diff 2: inactive; H9c2 protect: inactive; HGIII-sPLA2 inh: inactive

What do the screens show for `CCc1ccc(S(=O)(=O)/N=C2\C=C(Nc3ccc(C(=O)O)cc3)C(=O)c3ccccc32)cc1`?
DAGLB inhibitor: inactive; ABHD5 PLIN5 PPI: inactive; Rtt109 HAT inh: inactive; Myeloid diff 2: inactive; H9c2 protect: inactive; HGIII-sPLA2 inh: inactive

Results for CCOC(=O)C1(CC2CCCCO2)CCN(Cc2cccnc2)CC1 (centres undefined) ?
DAGLB inhibitor: inactive; ABHD5 PLIN5 PPI: inactive; Rtt109 HAT inh: inactive; Myeloid diff 2: inactive; H9c2 protect: inactive; HGIII-sPLA2 inh: inactive

How did COC(CNC(=O)c1ccc(CS(=O)(=O)c2ccc(C)cc2)o1)OC do in these assays?
DAGLB inhibitor: inactive; ABHD5 PLIN5 PPI: inactive; Rtt109 HAT inh: inactive; Myeloid diff 2: active; H9c2 protect: inactive; HGIII-sPLA2 inh: inactive

What do the screens show for `COc1cccc(C2c3c(C)nn(-c4ccc([N+](=O)[O-])cc4)c3N=C3C(=O)Nc4ccccc4N32)c1` (centres undefined)?
DAGLB inhibitor: inactive; ABHD5 PLIN5 PPI: inactive; Rtt109 HAT inh: inactive; Myeloid diff 2: inactive; H9c2 protect: 56; HGIII-sPLA2 inh: inactive

How did O=C(N/N=C/c1c[nH]c2ccccc12)c1[nH]c2ccc(Br)cc2c1-c1ccccc1 do in these assays?
DAGLB inhibitor: inactive; ABHD5 PLIN5 PPI: inactive; Rtt109 HAT inh: inactive; Myeloid diff 2: inconclusive; H9c2 protect: inactive; HGIII-sPLA2 inh: 22.0

How did CCc1cc(=O)oc2cc(OCC(=O)NCCN3CCOCC3)c(Cl)cc12 do in these assays?
DAGLB inhibitor: inactive; ABHD5 PLIN5 PPI: inactive; Rtt109 HAT inh: inactive; Myeloid diff 2: inconclusive; H9c2 protect: inactive; HGIII-sPLA2 inh: inactive

Results for CC(=O)c1ccc(OCC(=O)NC2CCCN(Cc3ccccc3F)C2)cc1 (centres undefined) ?
DAGLB inhibitor: inactive; ABHD5 PLIN5 PPI: inactive; Rtt109 HAT inh: inactive; Myeloid diff 2: active; H9c2 protect: inactive; HGIII-sPLA2 inh: inactive

Results for COc1ccc(S(=O)(=O)c2c(N)n(Cc3ccco3)c3nc4ccccc4nc23)cc1 ?
DAGLB inhibitor: inactive; ABHD5 PLIN5 PPI: 24; Rtt109 HAT inh: inactive; Myeloid diff 2: active; H9c2 protect: inactive; HGIII-sPLA2 inh: inactive

How did COc1ccc(N2C(=O)CC(Sc3nnnn3-c3ccc(F)cc3)C2=O)cc1 (centres undefined) do in these assays?
DAGLB inhibitor: inactive; ABHD5 PLIN5 PPI: 52.4; Rtt109 HAT inh: inactive; Myeloid diff 2: inactive; H9c2 protect: inactive; HGIII-sPLA2 inh: inactive

Compound activity from PubChem BioAssay.
